High-throughput results as filed in PubChem BioAssay.
GLP-1R inv ag – qHTS of GLP-1 Receptor Inverse Agonists (Inhibition Mode); HEK293 GLP-1R CRE-luciferase, luminescence, 24 h; GLP-1R form is constitutively active; Potency, µM (titrated, usually from 38.3 µM), hits mostly inhibitors; 410,000 compounds, 1.6% hits; AID 624417, 2012; further: nearly all actives have a fitted effect of over 55% in size
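Readout was luciferase luminescence, measured 12 min after detection reagent at room temperature. Beforehand, GLP-1R reporter HEK293 cells had sat 12 h, then received compounds for 24 hr at 37 deg C.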
GRP78 ERSR act – qHTS for Inducers of the Endoplasmic Reticulum Stress Response (ERSR) in Human Glioma: qHTS; AID 602332, 2012; 420,000 compounds, 0.02% hits; U87-MG GRP78 promoter luciferase reporter, 16 h; Potency, µM, actives largely listed as activators; further: series mostly up to about 76 µM; nearly all actives have a fitted effect of over 35% in size
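Stably transfected U87-MG glioma cells carrying a GRP78-based luciferase sensor; 16 h compound incubation. Luminescence end-point read 10 min after Bright-Glo addition at room temperature.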
PTHR1 agonist – qHTS for PTHR1 Agonists: Primary Screen; Parathyroid hormone/parathyroid hormone-related peptide receptor (Homo sapiens), Q03431; HEK293 GP2 PTHR1 cells, GloSensor cAMP luminescence, 1 h; Potency, µM (highest dose often 115 µM), actives largely listed as activators; 410,000 compounds, 0.075% hits; further: nearly all actives have a fitted effect of over 55% in size
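HEK-293-derived GP2 cells expressing PTHR1 and a GloSensor cAMP reporter, 3,000/well, plated overnight, given luciferin plus IBMX (each 0.5 mM as added) for 1 h at 37 °C, then compound for 1 h at 37 °C. Luminescence was read after 15 min at room temperature.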
12-LOX inh – Primary qHTS assay for inhibitors of human arachidonate 12S-lipoxygenase (ALOX12): Round 2; Polyunsaturated fatty acid lipoxygenase ALOX12 (Homo sapiens), P18054; 580,000 compounds, 1.1% hits; purified 12hLO, xylenol orange hydroperoxide absorbance; Potency, µM (top dose mostly 108 µM), usual class: inhibitors
Target sequence (P18054 whole entry, looked up): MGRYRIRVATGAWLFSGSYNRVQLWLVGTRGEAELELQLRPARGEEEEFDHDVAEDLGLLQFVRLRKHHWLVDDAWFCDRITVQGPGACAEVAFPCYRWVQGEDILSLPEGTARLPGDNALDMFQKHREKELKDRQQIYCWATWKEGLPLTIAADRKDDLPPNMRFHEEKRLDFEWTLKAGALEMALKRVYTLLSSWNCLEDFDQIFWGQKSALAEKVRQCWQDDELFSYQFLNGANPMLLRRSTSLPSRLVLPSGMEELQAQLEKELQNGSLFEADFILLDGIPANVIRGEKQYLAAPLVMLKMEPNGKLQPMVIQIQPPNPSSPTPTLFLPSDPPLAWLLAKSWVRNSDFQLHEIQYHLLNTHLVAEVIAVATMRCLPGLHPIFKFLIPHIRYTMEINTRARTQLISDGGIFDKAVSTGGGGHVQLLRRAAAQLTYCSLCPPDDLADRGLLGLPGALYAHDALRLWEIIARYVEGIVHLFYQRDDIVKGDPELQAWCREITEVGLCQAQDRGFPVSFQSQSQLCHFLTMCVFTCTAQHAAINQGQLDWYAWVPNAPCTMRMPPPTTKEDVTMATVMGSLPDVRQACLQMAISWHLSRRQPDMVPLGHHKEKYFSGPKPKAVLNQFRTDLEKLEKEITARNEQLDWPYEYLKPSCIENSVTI
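Purified human 12hLO (150 nM final) in 25 mM Hepes, 0.01% Triton X-100, pH 7.0 was preincubated 15 min at room temperature with compound. Then 40 uM arachidonic acid was added, 30 min. Hydroperoxide was read by Fe-XO absorbance ratio 573/405 nm.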
GLP-1R agonist – qHTS of GLP-1 Receptor Agonists; AID 624172, 2012; Glucagon-like peptide 1 receptor (Homo sapiens), P43220; HEK293 GLP-1R CRE-luciferase, luminescence, 4-6 h; cells express a hypersensitive GLP-1R form; 380,000 compounds, 0.007% hits; Potency, µM (series often up to 45.6 µM), most hits filed as activators
GLS inhibitor – qHTS for Inhibitors of Glutaminase (GLS); Glutaminase kidney isoform, mitochondrial (Homo sapiens), O94925; GLS enzymatic activity, qHTS titration; Potency, µM (highest dose often 45.5 µM), usual class: inhibitors; 410,000 compounds, 0.21% hits; AID 624170, 2012
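Human kidney-isoform GLS in 45 mM KH2PO4 pH 8.2, 0.02% Tween-20, with compound, started with 1mM L-Glutamine (added stock). Glutamate oxidase/HRP/Amplex red coupled fluorescence read at start and after 30 min at RT.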
A number is an active result; n = inactive; u = inconclusive; x = not tested or not shown. Hits are enriched below; roughly 2.3% of the tested compounds scored in any of these assays. The call rests on the fitted dose curve; in most records, active means well fitted curve in the direction sought with a large enough effect; inconclusive means small, poorly fitted or top-dose-only effect, or another doubt; inactive means no such curve, though single readings can be large; an effect the other way counts as inactive or inconclusive.

SMILES	GLP-1R inv ag	GRP78 ERSR act	PTHR1 agonist	12-LOX inh	GLP-1R agonist	GLS inhibitor
CC(=O)/C(=C/c1ccccc1)C(=O)Nc1ccccc1C	u	u	n	n	n	n
O=C(COC(=O)c1ccc(O)cc1O)Nc1ccc2ccccc2c1	u	n	n	n	n	n
COc1cccc(NC2c3ccccc3C(=O)N2Cc2ccccc2Cl)c1 (configuration not stated)	u	n	n	n	n	n
Nc1nc2c(s1)C(c1cccc(OCc3cccc(F)c3)c1)CC(=O)N2 (configuration not stated)	x	x	x	3.55µM	x	x
COc1cccc(-c2nc3cc(NC(=O)c4ccc(C)c([N+](=O)[O-])c4)ccc3o2)c1	x	x	x	45µM	x	x
CCS(=O)(=O)c1cc([N+](=O)[O-])c(Sc2ccccc2NC(C)=O)s1	n	n	n	14.1µM	n	n
CC1CCN(Cc2nc(N)c3ccccc3n2)CC1	x	x	x	n	x	x
COc1ccccc1Cc1c(-c2ccc(C#N)cc2)nc2ccc(Br)cn12	n	n	u	25µM	n	n
O=C1C2C(c3ccccc3)CC=CC2[C@H](c2cccc([N+](=O)[O-])c2)N1Cc1ccccc1 (some centres not stated)	10µM	n	n	n	n	n
Cc1ccc(-c2nn(-c3ccccc3)cc2C2SCC(=O)N2Cc2ccccc2)o1 (configuration not stated)	11µM	n	n	32µM	n	n
CCC(C)(C)C1CCc2c(sc(N)c2C#N)C1 (configuration not stated)	x	x	x	28.2µM	x	x
